IL1B secr inh – qHTS for Inhibitors of Inflammasome Signaling: IL-1-beta AlphaLISA Primary Screen. THP-1 LPS/ATP IL-1B secretion, AlphaLISA, 16 h; stronger effect = lower value. activity change, % at 57.5 µM. 360,000 tested, 4.7% active. AID 743279, 2014; in the data active means activity change below about -50%; inconclusive means mostly about -30% to -49%
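THP-1 cells pretreated 1 hr with compounds (up to 57.5 uM final), then stimulated with LPS (250 ng/mL final) plus ATP (1.25 mM final); secreted IL-1B measured by AlphaLISA after 16 hr, decreased signal indicating inhibition.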
HT1080-NT tox – qHTS for induction of synthetic lethality in tumor cells producing 2HG: qHTS for the HT-1080-NT fibrosarcoma cell line; 360,000 tested, 1.6% active; HT-1080-NT fibrosarcoma viability, CellTiter-Glo ATP luminescence, 48 h; Potency, µM (top dose mostly 46.1 µM), for the others: top-dose activity, negative = less viability, usual class: cytotoxic;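 further: NT is the 2HG producing partner of a matched IDH1 knockdown line; potency means the concentration at half of the fitted maximal effect; 0% = DMSO-treated cells and -100% = media-only wells without cells; nearly all actives have a fitted effect of over 55% in size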
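750 cells/well, RPMI + 5% FBS; 2 h settle, compound pin-transfer, 48 h at 37 degrees C. CellTiter-Glo 10 min RT, luminescence. Normalized to DMSO and media-only wells.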
TDP1 cell noCPT – qHTS for Inhibitors of human tyrosyl-DNA phosphodiesterase 1 (TDP1): qHTS in cells in absence of CPT; DT40 Tdp1-/- hTDP1 cells, no CPT, ATP luminescence, 48 h; Potency, µM (highest dose often 46.2 µM), without a hit: at the highest dose activity change, negative = growth inhibition, hits mostly inhibitors; 420,000 tested, 15% active; further: potency means the concentration at half of the fitted maximal effect; nearly all actives have a fitted effect of over 55% in size
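Compound effects on proliferation are scored in DT40 Tdp1-/-;hTDP1 cells in the absence of CPT. ATP levels (CellTiter-Glo luminescence) are recorded after a ≥48 hr, 37 °C incubation.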
HT1080 IDH1KD tx – qHTS for induction of synthetic lethality in tumor cells producing 2HG: qHTS for the HT-1080-IDH1KD cell line | HT-1080 IDH1 knockdown viability, ATP luminescence, 48 h | Potency, µM (highest dose often 46.1 µM), inactives show at the top dose activity, negative = toxicity, hits mostly cytotoxic | 360,000 tested, 2% active;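 further: potency means the concentration at half of the fitted maximal effect; 0% = DMSO wells and -100% = cell-free medium wells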
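After a 2 h attachment period, IDH1KD HT-1080 cells took pin-transferred compound for 48 h at 37 °C; ATP-based luminescence after 10 min room-temperature reagent incubation reported viability.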
DT40 TDP1 CPT – qHTS for Inhibitors of human tyrosyl-DNA phosphodiesterase 1 (TDP1): qHTS in cells in presence of CPT. 420,000 tested, 12% active. chicken DT40 Tdp1-/-;hTDP1 cells + 20 nM CPT, ATP luminescence, 48 h. Potency, µM (doses to about 46.2 µM), for the others: at the highest dose activity change, negative = growth inhibition, actives largely listed as inhibitors; further: potency means the concentration at half of the fitted maximal effect; nearly all actives have a fitted effect of over 55% in size
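Chicken DT40 Tdp1-/- cells complemented with human TDP1, 400 cells/well, exposed to compounds plus 20 nM camptothecin for at least 48 h at 37 C; viability read as ATP content by CellTiter-Glo luminescence.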
* = called active by the depositor. Hits are enriched below; roughly 19% of the tested compounds scored in any of these assays. Unless noted, the call rests on the fitted dose curve; in most records, active means well fitted curve in the direction sought with a large enough effect; inconclusive means small, poorly fitted or top-dose-only effect, or another doubt; inactive means no such curve, though single readings can be large; an effect the other way counts as inactive or inconclusive. Unless noted, on the % scale 0 is the no-effect control and ±100 the full control effect.

O=c1c(S(=O)(=O)c2ccccc2)cn(Cc2ccc(F)cc2)c2cc(N3CCOCC3)c(F)cc12 was read as TDP1 cell noCPT 14.6µM* and DT40 TDP1 CPT 20.6µM*.
CCC(C)NCCOCCOc1ccc(C)cc1OC (centres undefined) was read as IL1B secr inh 18.2, HT1080-NT tox -10.6%, TDP1 cell noCPT inconclusive, HT1080 IDH1KD tx -13.5% and DT40 TDP1 CPT -1.3%.
O=C(NCCCn1ccnc1)c1ccc(-c2cccc(Cl)c2Cl)o1 was read as IL1B secr inh -26.4, HT1080-NT tox 0.0%, TDP1 cell noCPT inconclusive, HT1080 IDH1KD tx -14.7% and DT40 TDP1 CPT 18.4µM*.
`Nc1nc(=O)n(C2CCC(CO)O2)cc1F` (centres undefined) gave HT1080-NT tox 0.3%, TDP1 cell noCPT inconclusive, HT1080 IDH1KD tx -7.3% and DT40 TDP1 CPT inconclusive.
Screening CC1CCCC(C)N1C(=O)Cn1cc(/C=C2/C(=O)Nc3ccccc32)c2ccccc21 (centres undefined) returned IL1B secr inh -54.6*, HT1080-NT tox inconclusive, TDP1 cell noCPT 20.6µM*, HT1080 IDH1KD tx inconclusive and DT40 TDP1 CPT 18.4µM*.
CCCCN1C(=O)C(CC(=O)NC(c2ccccc2)c2ccccc2)CC(C(=O)N2CCCCCC2)=C1C (centres undefined) was read as IL1B secr inh -0.7, HT1080-NT tox -0.8%, TDP1 cell noCPT inconclusive, HT1080 IDH1KD tx 18.8% and DT40 TDP1 CPT inconclusive.
For Cc1ccc(Cn2c(=O)c3cccnc3n(Cc3ccc(C)cc3)c2=O)cc1 the results were TDP1 cell noCPT -18.8% and DT40 TDP1 CPT -26.7%.
For COc1ccc(C(=O)CC(SCC(NC(C)=O)C(=O)O)c2ccc(Cl)cc2)cc1OC (centres undefined) the results were IL1B secr inh -88.1*, HT1080-NT tox -0.3%, TDP1 cell noCPT inconclusive, HT1080 IDH1KD tx 10.8% and DT40 TDP1 CPT 14.6µM*.
CC1(C)Oc2ccccc2OC1(O)c1ccc2ccccc2n1 (centres undefined) was read as IL1B secr inh 5.5, HT1080-NT tox -11.5%, TDP1 cell noCPT 18.4µM*, HT1080 IDH1KD tx -10.9% and DT40 TDP1 CPT inconclusive.
`Cc1cc2ccccc2n1CCNC(=O)c1ccc(Br)o1` gave IL1B secr inh -25.9, HT1080-NT tox -2.6%, TDP1 cell noCPT 29.1µM*, HT1080 IDH1KD tx -3.1% and DT40 TDP1 CPT -28.5%.
O=C(NCc1ccccc1)c1csc2c1CCCCC2 was read as IL1B secr inh -14.8, HT1080-NT tox 0.0%, TDP1 cell noCPT -14.1%, HT1080 IDH1KD tx 5.9% and DT40 TDP1 CPT -12.8%.
Cc1ccccc1NC(=O)c1onc2c1CCCC2 was read as IL1B secr inh 8.5, HT1080-NT tox -9.2%, TDP1 cell noCPT -29.2%, HT1080 IDH1KD tx -28.3% and DT40 TDP1 CPT inconclusive.
For COc1ccc(C2CC(=O)c3c([nH]c(C(=O)OCc4ccccc4)c3C)C2)cc1 (centres undefined) the results were TDP1 cell noCPT inconclusive and DT40 TDP1 CPT 11.6µM*.
Screening C[C@@H]1O[C@H](C2CC2)Cc2[nH]c(=S)[nH]c(=O)c21 returned IL1B secr inh 44.0, HT1080-NT tox 12.9%, TDP1 cell noCPT -17.7%, HT1080 IDH1KD tx 0.8% and DT40 TDP1 CPT -1.2%.
Screening COc1ccc(N2CCN(C(=O)CSc3nc4c(c(=O)n(C)c(=O)n4C)n3C(C)C)CC2)cc1 returned IL1B secr inh -20.8, HT1080-NT tox -4.0%, TDP1 cell noCPT inconclusive, HT1080 IDH1KD tx 6.6% and DT40 TDP1 CPT 18.4µM*.
Cc1cccc(NC(=O)c2ccc3c(Cl)c4c(nc3c2)CCCC4)n1 was read as IL1B secr inh -21.8, HT1080-NT tox 5.3%, TDP1 cell noCPT 20.6µM*, HT1080 IDH1KD tx 8.9% and DT40 TDP1 CPT inconclusive.
`Cc1ccc(NC(=O)c2cccc(S(=O)(=O)N(C)c3ccccc3)c2)cc1S(=O)(=O)N1CCOCC1` gave IL1B secr inh 0.0, HT1080-NT tox -3.6%, TDP1 cell noCPT 23.1µM*, HT1080 IDH1KD tx -15.4% and DT40 TDP1 CPT 23.1µM*.
Screening COc1ccccc1CNc1nc(NCCNC(C)=O)c2sccc2n1 returned IL1B secr inh 86.8, HT1080-NT tox 16.1%, TDP1 cell noCPT inconclusive, HT1080 IDH1KD tx 16.8% and DT40 TDP1 CPT inconclusive.
